Compound activity (PubChem)
This is a sample that favours compounds with a hit; in the whole collection about 2.9% have one here.
KDM5B inhibitor: Primary screen for KDM5B Histone Demethylases FDH-coupled qHTS. Lysine-specific demethylase 5B (Homo sapiens), Q9UGL1. hit rate 2.6% among 220,000. KDM5B demethylase, FDH-coupled NADH fluorescence (FDH is formaldehyde dehydrogenase). Potency, µM (series often up to 57.7 µM), most hits filed as inhibitors; also: nearly all actives have a fitted effect of over 70% in size
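KDM5BΔAP (200 nM final) in 50 mM HEPES pH 7.5, 0.01% Tween-20 was preincubated 10 min at RT with compound over a concentration range. Substrate mix (H3K4me3 12.5 µM, α-KG 25 µM, Fe²⁺, ascorbate, NAD⁺, FDH) was added, and NADH fluorescence change over 30 min gave dose-response curves.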
SNCA expr inh: Primary qHTS assay for inhibitors of alpha-synuclein gene (SNCA) expression | HEK-293 SNCA-luciferase knock-in, luminescence, 24 h | Potency, µM (titrated, usually from 57.2 µM), hits mostly inhibitors | hit rate 0.17% among 140,000; also: nearly all actives have a fitted effect of over 45% in size
SNCA viab count: GF-AFC viability counterscreen for inhibitors of alpha-synuclein gene (SNCA) expression; HEK-293-SNCA-luc viability, GF-AFC fluorescence, 24 h; Potency, µM (top dose mostly 57.1 µM), hits mostly cytotoxic; hit rate 0.12% among 150,000; AID 1671193, 2021; also: nearly all actives have a fitted effect of over 30% in size
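HEK-293-SNCA-luc cells (1500/well) plated 24 h, then exposed 24 h to a dilution series; GF-AFC added 30 min at 37C, fluorescence 405/540 nm; normalised to medium-only and DMSO wells, Hill fit.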
IP6K1 inh: Primary qHTS assay for small molecule inhibitors of Inositol hexaphosphate kinase 1 (IP6K1) | Inositol hexakisphosphate kinase 1 (Homo sapiens), Q92551 | IP6K1 kinase, ADP-Glo luminescence, 2 h; active compounds read low | activity change, % (series mostly up to about 58 µM) | hit rate 0.81% among 140,000 | AID 1645851, 2021; in the data active = activity change below about -25%
Target sequence (Q92551 whole entry, looked up): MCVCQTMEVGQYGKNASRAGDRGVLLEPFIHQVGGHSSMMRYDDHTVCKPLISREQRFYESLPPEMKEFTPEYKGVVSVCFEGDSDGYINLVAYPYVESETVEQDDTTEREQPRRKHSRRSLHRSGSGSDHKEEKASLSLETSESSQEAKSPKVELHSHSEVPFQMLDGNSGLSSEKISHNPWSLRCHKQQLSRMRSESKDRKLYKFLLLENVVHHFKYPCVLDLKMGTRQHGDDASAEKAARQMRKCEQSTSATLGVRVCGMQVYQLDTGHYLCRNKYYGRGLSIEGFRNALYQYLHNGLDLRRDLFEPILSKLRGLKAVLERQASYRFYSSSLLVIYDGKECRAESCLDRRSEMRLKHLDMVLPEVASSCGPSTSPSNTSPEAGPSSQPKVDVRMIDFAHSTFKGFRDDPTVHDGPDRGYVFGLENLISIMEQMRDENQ
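ADP-Glo luminescence measures ADP made by human IP6K1 during a 2 h RT reaction with ATP/IP6 (mix at 1.3 mM/130 uM); top library doses 57.5 and 19.1 uM final.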
Each line names hits and unclear results; the compound was inactive in the other large screens. Unless noted, calls follow the shape of the dose curve; as a rule, active = well fitted curve in the direction sought with a large enough effect; inconclusive = small, poorly fitted or top-dose-only effect, or another doubt; inactive = no such curve, though single readings can be large; an effect the other way counts as inactive or inconclusive.

O=C(O)/C=C/c1cccc(NS(=O)(=O)/C=C/c2ccccc2)c1	none (no result: SNCA expr inh, SNCA viab count, IP6K1 inh)
O=C(Nc1nccs1)c1ccc2c(c1)OCCN(C1CCC1)C2	none
C=CCNC(=O)c1cccn2nccc12	KDM5B inhibitor 32µM, SNCA expr inh inconclusive
COc1ccc(NC(=O)CSc2c3c(nc4ccccc24)CCC3)c(OC)c1	none
CCOC(=O)[C@@H]1CN(C(=O)CC(C)(C)C)[C@H]2c3cccc(C)c3O[C@@H]12	none (no result: KDM5B inhibitor, SNCA expr inh, SNCA viab count)
Cc1ccc(-c2noc([C@@H]3C[C@@H](O)CN3Cc3ncc[nH]3)n2)cc1F	none
COc1cc(OC)c(C(=O)N[C@H]2COC[C@H]2Cc2cc(C)no2)cc1OC	KDM5B inhibitor 20µM
COC(=O)c1ccccc1NC(=O)Cn1cccc1-c1nc(-c2ccccc2)no1	KDM5B inhibitor 28µM
COc1cc(CNC(=O)c2c(C)noc2-c2cc(OC)c(OC)c(OC)c2)cc(OC)c1	KDM5B inhibitor 28µM
Cc1nn(-c2ccccc2)c2c1C(C)N(CC1CN(C(=O)c3ccc4c(c3)OCO4)C1)C2=O (centres undefined)	none (no result: KDM5B inhibitor, SNCA expr inh, SNCA viab count)
CCN(C)C(=O)C(C)N1CCc2onc(-c3ccc(-c4ccccc4)cc3)c2C1 (centres undefined)	KDM5B inhibitor 25.1µM
Cc1noc(-c2ccn3c(CNC(=O)CCC4CCCC4)nnc3c2)n1	KDM5B inhibitor 22µM
O=C(CCc1cn2ccccc2n1)N[C@H]1[C@@H]2CCO[C@@H]2[C@@H]1C1CCCC1	KDM5B inhibitor 28µM
CC(NC(=O)/C(C#N)=C\c1ccccc1)C12CC3CC(CC(C3)C1)C2 (centres undefined)	none (no result: SNCA expr inh, SNCA viab count, IP6K1 inh)
COc1ccc(OC)c(C(=O)OCc2cccc(C#N)c2)c1	none (no result: SNCA expr inh, SNCA viab count, IP6K1 inh)
COCCNC(=O)c1nc(-c2ccc(F)cc2)c2cnccn12	KDM5B inhibitor 31.6µM
CCOC(=O)c1cccc(NC(=O)N2CC[C@@H](CC(=O)Nc3ccccc3)[C@@H](CC)C2)c1	none
O=C(NCCc1ccccn1)c1ccc2nccn2c1	KDM5B inhibitor inconclusive
COc1ccc(C(=O)N2CCCN(c3cc(-c4ccc(C)c(C)c4)[nH]n3)CC2)cc1OC	none
Cc1cc(C)c(CNC(=O)c2cc(-c3cnn(C)c3C)cc3c2OCCN3C)c(=O)[nH]1	KDM5B inhibitor 31.6µM
COc1ccc(F)cc1-c1ccc(CN2CCC(NC(=O)NC3CCCC3)C2)cc1 (centres undefined)	none (no result: KDM5B inhibitor, SNCA expr inh, SNCA viab count)
CC1(COc2cccnc2)COc2ccc(C(=O)NCc3cccs3)cc2N1 (centres undefined)	KDM5B inhibitor 35µM
O=C(NCc1ccc(Cl)cc1)c1ccc2nnc(-c3ccc(OC(F)(F)F)cc3)n2c1	none (no result: KDM5B inhibitor)
CN(C)C[C@@H]1CN(c2ncccn2)C[C@H]1NC(=O)c1ccccc1F	KDM5B inhibitor 28µM
C=CC(=O)Nc1ccc(CN2C(=O)N(c3cc(OC)cc(OC)c3)Cc3cnc(Nc4ccc(N5CCN(C)CC5)cc4)nc32)cc1	SNCA viab count 18.9µM (no result: KDM5B inhibitor, SNCA expr inh)
CN1CC(=O)N(C2CCCC2)Cc2c(NCc3cccc(C(F)(F)F)c3)ncnc21	none (no result: KDM5B inhibitor)
CN(c1ccccc1)c1nc2c(c(=O)n(C)c(=O)n2C)n1CC(=O)O	none (no result: SNCA expr inh, SNCA viab count, IP6K1 inh)
Cc1ccccc1Cc1c(C)nc2c(C(=O)NCCc3noc(-c4ccncc4)n3)cnn2c1C	KDM5B inhibitor inconclusive
COc1ccccc1-c1cccc(CN2CCC(NC(=O)C3CC3)CC2)c1	none (no result: KDM5B inhibitor)
CCCS(=O)(=O)NC[C@@H]1C=C(C)[C@H](Cc2nnc(-c3ccccc3F)o2)C[C@H]1C(C)C	SNCA viab count inconclusive
O=C(O)COCC(=O)N[C@H]1CCN2C(=O)c3cc(/C=C/c4ccccc4)ccc3NC(=O)[C@H]12	KDM5B inhibitor 32µM
C#CCNC(=O)C[C@@H]1c2nc(NC(=O)c3ccc(C(C)(C)C)cc3)sc2C[C@@H]2[C@](C)(CO)[C@H](O)CC[C@]21C	KDM5B inhibitor 32µM
COc1ccc(-c2nc(-c3c(C)noc3C)cc3cc(C(C)C)oc23)cn1	KDM5B inhibitor 28µM
O=C(NC1CC1)c1nc(-c2ccc(F)cc2)c2cnccn12	KDM5B inhibitor 35µM
Cc1nnn2c(C(=O)Nc3ccc(Cl)nc3)cccc12	KDM5B inhibitor inconclusive
Cn1cc2c3c(cccc31)CN(C(=O)C1CCC1)CC2	KDM5B inhibitor 31.6µM
COCCN1Cc2ccc(Nc3cccnc3)nc2C(C)(C(=O)NCc2ccncc2)C1 (centres undefined)	KDM5B inhibitor 25µM
CCCCc1cc(C[C@@H]2C[C@H](NC(=O)c3cccc(F)c3)C2(C)C)no1	none
CCOC(=O)[C@@H]1CN([S+](=O)([O-])c2ccc(C(C)=O)cc2)[C@H]2c3ccc(OC)cc3O[C@@H]12	none (no result: KDM5B inhibitor, SNCA expr inh, SNCA viab count)
CCc1noc(-c2cccn3c(CNC(=O)Cc4cccc(F)c4)nnc23)n1	KDM5B inhibitor 25µM
Cc1nn(-c2ccccc2)c2c1C(C(C)C)N(C1CCN(C(=O)Cc3ccc(F)cc3)C1)C2=O (centres undefined)	none (no result: KDM5B inhibitor, SNCA expr inh, SNCA viab count)
OCc1ccc(CN2C[C@H](O)C[C@H]2c2nc(-c3ccccc3)no2)o1	KDM5B inhibitor inconclusive
CN1Cc2ccc(Nc3ccccc3)nc2C(C)(C(=O)NCc2cccs2)C1 (centres undefined)	KDM5B inhibitor 32µM
CC1=C[C@@H](CN2CCC(O)CC2)[C@H](C(C)C)C[C@H]1Cc1nnc(-c2ccc(N(C)C)cc2)o1	KDM5B inhibitor inconclusive
CCCc1cc(C(=O)N2CCC3(CC2)CN(C(C)CCC)C(=O)O3)n[nH]1 (centres undefined)	KDM5B inhibitor 28µM
C[S+](=O)([O-])c1ccc(-c2nc(C(=O)N3CCCC3)n3ccncc23)cc1	KDM5B inhibitor inconclusive, SNCA expr inh inconclusive, SNCA viab count inconclusive
COCCc1nc(CNC(=O)C(c2cccc(F)c2)N(C)C)no1 (centres undefined)	KDM5B inhibitor 22µM
Cc1ccc(Nc2nc(N)c(C(=O)c3ccccc3Cl)s2)c(C)c1	none (no result: SNCA expr inh, SNCA viab count, IP6K1 inh)
COc1ccc2[nH]c(=O)c(CCC(=O)N3CCN(CC(C)C)CC3)cc2c1	KDM5B inhibitor 28.2µM
COCCn1cnc2ccc(-c3ccccc3)nc2c1=O	KDM5B inhibitor 35.5µM
COC(=O)c1cccc(NC(=O)CSc2ncnc3c(-c4ccc(OC)cc4)c[nH]c23)c1	none (no result: SNCA expr inh, SNCA viab count, IP6K1 inh)
N#Cc1cccc(CN2CCOC[C@H]2c2ncc(-c3ccc(C(F)(F)F)cc3)[nH]2)c1	none
CCCc1noc(-c2ccn3c(CNC(=O)c4cccnc4)nnc3c2)n1	KDM5B inhibitor 28µM
COc1ccc(CCNC(=O)C2CCCN2C(=O)c2cccc(-c3ccccc3OC)c2)cc1 (centres undefined)	none (no result: KDM5B inhibitor)
COc1ccc(-c2ccnc(N[C@H]3CO[C@H]4[C@@H]3OC[C@H]4OC(=O)Nc3cccc(C(F)(F)F)c3)n2)cc1	KDM5B inhibitor 22µM
CC1=C[C@@H](CNC(=O)C2CCCCC2)[C@H](C(C)C)C[C@H]1CC(=O)N1CCN(c2ccccn2)CC1	KDM5B inhibitor 35.5µM, SNCA expr inh inconclusive, SNCA viab count 28.2µM
O=C(NCc1cccnc1)c1nc(-c2cc(Cl)cc(Cl)c2)c2ccccn12	none
Cc1nn(-c2ccccc2)c2c1C(C1CC1)N(C1CN(C(=O)Cc3ccc(F)cc3)C1)C2=O (centres undefined)	none (no result: KDM5B inhibitor, SNCA expr inh, SNCA viab count)
